Screen size: about 290,000 compounds; about 3,200 (1.1%) were called active. The sample holds actives, similar compounds and a random draw of the others, so the mix is not that of the screen. Rule as the data show it: active = inhibition above about 60%; inactive = the rest.
target: Phosphoethanolamine/phosphocholine phosphatase (Homo sapiens) (UniProt Q8TCT1); test: PubChem AID 1565; conditions: recombinant PHOSPHO1, absorbance phosphatase assay; at 13.3 µM; active compounds read high
Sequence (Q8TCT1 whole entry, looked up): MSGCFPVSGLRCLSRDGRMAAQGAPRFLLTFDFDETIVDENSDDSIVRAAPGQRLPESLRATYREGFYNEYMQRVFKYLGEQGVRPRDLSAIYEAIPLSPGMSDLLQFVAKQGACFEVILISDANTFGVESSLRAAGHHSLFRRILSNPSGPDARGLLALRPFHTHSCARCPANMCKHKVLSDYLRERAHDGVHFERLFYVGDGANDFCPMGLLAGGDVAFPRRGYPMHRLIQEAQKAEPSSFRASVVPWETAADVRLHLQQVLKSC

| SMILES | inhibition |
| --- | --- |
| CCOC(=O)c1c(C)n(C)c2ccc(OC)c(NC(=O)CN3CCC4(CC3)OCCO4)c12 | 96.8% (active) |
| CCOC(=O)CNC(=O)CSc1nnc(-c2cccc(OC)c2)n1CC | 47.2% (inactive) |
| CCc1cccc(C)c1NS(=O)(=O)c1cc(Br)cnc1N | 35.5% (inactive) |
| O=C(CSc1nnc(-c2cnccn2)n1Cc1ccco1)c1ccc(Cl)c(Cl)c1 | 85.4% (active) |
| CCOC(=O)C1=C(C)Nc2sc(C(=O)c3ccc(Br)cc3)c(N)c2C1c1ccc(C(=O)OC)cc1 (stereo unspecified) | 38.2% (inactive) |
| CCCCNC(=O)CN1C(=O)NC(Cc2ccccc2)(Cc2ccccc2)C1=O | 35% (inactive) |
| c1ccc(CN2CCC(N=C3NN=C(c4ccc5c(c4)OCCO5)CS3)CC2)cc1 | 12.7% (inactive) |
| COc1ccc(C2/C(=C(/O)c3ccccc3)C(=O)C(=O)N2C)c(OC)c1 (stereo unspecified) | -2.4% (inactive) |
| Cc1cccc(NC(=O)c2nnn(-c3cccc(C(F)(F)F)c3)c2N)c1 | 11.4% (inactive) |
| CCS(=O)(=O)NCCc1ccc(OC)c(OC)c1 | -2.4% (inactive) |
| Cc1onc(-c2ccccc2)c1C(=O)NNC(=S)NC(=O)c1ccc(F)cc1 | -4.5% (inactive) |
| CCOC(=O)N1CCN(C(c2cccnc2)c2ccc3cccnc3c2O)CC1 (stereo unspecified) | 96.9% (active) |
| CCOc1ccc(OCc2cccc(C(=O)N(CC)CC)c2)cc1 | -26.2% (inactive) |
| CC(=O)Oc1ccc2c(=O)oc(-c3ccc([N+](=O)[O-])cc3)nc2c1 | 35.6% (inactive) |
| CCOC(=O)CSc1nnc(-c2ccco2)n1C | -19.7% (inactive) |
| C=CCn1c(-c2sc(-c3ccccc3)nc2C)n[nH]c1=S | 27.7% (inactive) |
| CCOC(=O)C1=NN(c2ccc(Cl)cc2)/C(=C/C2=NCCc3cc(OC)c(OC)cc32)S1 | 63.1% (active) |
| COc1ccc2cc(C(=O)C3CCCN(C(=O)c4sc(C)nc4C)C3)ccc2c1 (stereo unspecified) | 22.6% (inactive) |
| Cc1cc(C)c(C#N)c(N2CCC(C(N)=O)CC2)n1 | -42.6% (inactive) |
| CCCCCn1c(=O)[nH]c2cc(C(=O)NCCCN3CCCCC3C)ccc2c1=O (stereo unspecified) | 26.1% (inactive) |
| Cc1nnc(SCC(=O)Nc2ccc(S(=O)(=O)Nc3ccc(Cl)nn3)cc2)s1 | 7.5% (inactive) |
| CCCSc1nc2sc3c(c2c(=O)n1-c1ccc(OC)cc1)CCN(C)C3 | 31.6% (inactive) |
| COc1ccc(OCc2nnc3n2N=C(c2ccccc2)C(CC(=O)O)S3)cc1 (stereo unspecified) | -69.6% (inactive) |

| SMILES | inhibition |
| --- | --- |
| CCCc1nn2c(=O)cc(CSCC(=O)Nc3cccc(C)c3)nc2s1 | 24% (inactive) |
| CC(=O)c1cccc(NC(=O)CN2C(=O)c3cccnc3Oc3ccc(Cl)cc32)c1 | 18.3% (inactive) |
| Cc1cc(=O)[nH]c(S)c1C#N | 71.4% (active) |
| Cc1cc(C)nc(NC(=O)C(C)N2C(=O)c3ccccc3C2=O)n1 (stereo unspecified) | -12.8% (inactive) |
| CSCCC(NC(=O)c1ccc(=O)n(C)n1)c1nc2ccccc2[nH]1 (stereo unspecified) | 79.8% (active) |
| CS(=O)(=O)c1sc2nc(-c3ccccc3)cc(-c3ccccc3)c2c1N | 94.5% (active) |
| COc1cccc(CNC(=O)Cn2c(=O)oc3cc(S(=O)(=O)N4CCCCC4)ccc32)c1 | 22.6% (inactive) |
| Cc1ccccc1OCCC(=O)OCC(=O)NC(C)c1ccccc1 (stereo unspecified) | 64.7% (active) |
| C=CCn1c(CSc2nc3ccccc3s2)nnc1SCC(=O)NCc1ccco1 | 89.7% (active) |
| O=C(Cn1ncc2c3ccccc3n(Cc3ccccc3)c2c1=O)NCCCN1CCOCC1 | 57.9% (inactive) |
| CCOC(=O)c1c(C)[nH]c(C)c1S(=O)(=O)NCCCc1ccco1 | -28.5% (inactive) |
| CC(=O)N1c2ccc(S(=O)(=O)N3CCCC(C(=O)Nc4ccc(C)cc4C)C3)cc2CC1C (stereo unspecified) | 25.4% (inactive) |
| CC1CCN(C(=O)/C(=C\c2ccccc2F)NC(=O)c2ccccc2)CC1 | 18.7% (inactive) |
| Cc1cc(NC(=O)CSc2nc3c(cc2C#N)CCCCC3)no1 | 56% (inactive) |
| COc1cccc(C(=O)Nc2nnc(S(=O)(=O)N(C)c3ccccc3)s2)c1 | 41.2% (inactive) |
| O=C(NCCCc1ccccc1)C(=O)c1c[nH]c2ccccc12 | 38.2% (inactive) |
| CC(NC(=O)CSc1nc2c(cc1C#N)CN(C)CC2)c1ccccc1 (stereo unspecified) | 95.3% (active) |
| NS(=O)(=O)c1ccc(CCNC(=O)Nc2ccc(Cl)cc2)cc1 | 14.1% (inactive) |
| COc1ccc(Cl)cc1NC(=O)CN1CCN(C(=O)N2CCOCC2)CC1 | 4.5% (inactive) |
| CCCCCCC(=O)Nc1nc(C)c(-c2csc(Nc3cccc(OC)c3)n2)s1 | 104% (active) |
| Oc1ccc(Br)cc1/C=N/Nc1ccccn1 | 22.9% (inactive) |
| COc1cccc(CNC(=O)c2nnn(CC(=O)Nc3cc(C)ccc3C)c2N)c1 | 37.5% (inactive) |
| CSc1ccc(/C=N\NC(=O)COc2ccc(Cl)cc2Br)cc1 | -15.7% (inactive) |

| SMILES | inhibition |
| --- | --- |
| CC(=O)N1c2ccc(S(=O)(=O)N3CCCC(C(=O)NCc4ccc(Cl)cc4)C3)cc2CC1C (stereo unspecified) | 42.6% (inactive) |
| O=C(Nc1cccc(F)c1)N1C2CCC1CC(O)(c1cccnc1)C2 (stereo unspecified) | 61.5% (active) |
| O=C(Cc1ccccc1)NNS(=O)(=O)c1ccc([N+](=O)[O-])cc1 | 6.7% (inactive) |
| Cc1ccc(NC(=O)CN(C)C(=O)COC(=O)C(C)(C)Oc2ccc(Cl)cc2)cc1 | 14.5% (inactive) |
| COc1cccc(NCCC(=O)c2cccc([N+](=O)[O-])c2)c1 | 22.6% (inactive) |
| COC(=O)c1ccc(/C=C2/C(=O)Oc3ccccc32)cc1 | 32.5% (inactive) |
| COc1ccc(C(=O)CSc2nnc(-c3ccco3)o2)cc1 | 36.7% (inactive) |
| CCOC(=O)N1CCN(Cc2nc(Cc3cccc(C(F)(F)F)c3)no2)CC1 | 34.6% (inactive) |
| CCc1ccc(NC(=O)C(=O)NNC(=O)c2cccs2)cc1 | 44.9% (inactive) |
| O=C(COc1ccc(S(=O)(=O)N2CCOCC2)cc1Cl)N1CCOCC1 | 19% (inactive) |
| CCCc1c(C(=O)Nc2ccc(F)cc2)cnn1-c1ccccc1 | 41.2% (inactive) |
| CS(=O)(=O)c1ccc(-c2nnn(CC(=O)Nc3ccc4c(c3)OCCO4)n2)cc1 | 11% (inactive) |
| CC(=O)c1cc(C#N)c(SCC(=O)C(C)(C)C)nc1C | 75.8% (active) |
| Cc1ccc(-n2c(C)cc(/C=N/Nc3ccc([N+](=O)[O-])cn3)c2C)c(C)c1 | 98.7% (active) |
| O=C(c1cc2ccccc2s1)N1CCN(c2ccccn2)CC1 | 42.8% (inactive) |
| Cc1ccc(C)c(NC(=O)NNC(=O)c2ccc3ccccc3c2O)c1 | 6.1% (inactive) |
| Cc1ccc(S(=O)(=O)N/N=C\c2cc3c(cc2[N+](=O)[O-])OCO3)cc1 | -27.6% (inactive) |
| CCOC(=O)c1ccc(Nc2cc(C)nc3nc(C)nn23)cc1 | -1.2% (inactive) |
| Cc1ccc(C(=O)Oc2coc(CSc3nnc(NC(=O)c4cccs4)s3)cc2=O)cc1C | -10.5% (inactive) |
| CCOc1ccc(C(=O)COC(=O)c2ccc(-n3cnnn3)cc2)cc1 | 13.7% (inactive) |
| Cn1c(Cn2nnc3ccccc32)nnc1SCC(=O)c1ccccc1F | 68.8% (active) |
| COc1ccc(Cc2n[nH]c(=S)n2NC(=O)Nc2ccc(C)cc2)cc1 | 36.2% (inactive) |
| Cc1nc2ccc(S(=O)(=O)N(C)CC(=O)NC(C)c3ccccc3)cc2s1 (stereo unspecified) | 64% (active) |

| SMILES | inhibition |
| --- | --- |
| CCCC(C)c1nnc(NC(=O)C2CC(=O)N(c3ccc(OCC)cc3)C2)s1 (stereo unspecified) | 36.2% (inactive) |
| COCCOC(=O)c1sc(=S)n(CCOC)c1N | 76.4% (active) |
| CCN(CC)C(=O)c1sc2nc(-c3ccccc3)ccc2c1N | 21.4% (inactive) |
| COc1ccccc1C1/C(=C(/O)c2ccc(OC(C)C)cc2)C(=O)C(=O)N1c1cc(C)on1 (stereo unspecified) | -55.7% (inactive) |
| CCCCSc1nnc2c(n1)OC=Nc1ccccc1-2 | 60.8% (active) |
| CCn1cc(CCC(=O)NCc2ccc(F)cc2)c2ccccc21 | 38.1% (inactive) |
| COc1cccc(CNC(=O)c2cccnc2Sc2ccc(Cl)cc2)c1 | 23.3% (inactive) |
| COc1ccc(N2CCN(Cc3nnc(-c4ccccc4)o3)CC2)cc1 | -23.5% (inactive) |
| CCCNC(=O)C(=O)Nc1cc2c3c(c1)CCC(=O)N3CCC2 | 54.7% (inactive) |
| Cc1cc2nnc(SCC(=O)N3CCN(c4ccccc4)CC3)n2c(N)n1 | 40.7% (inactive) |
| C=CCCC(=O)Nc1nc(C)c(-c2csc(Nc3ccc(Cl)cc3)n2)s1 | -1.4% (inactive) |
| COc1ccc(NS(=O)(=O)c2ccc(NC(=S)NC(=O)CC(C)C)cc2)cc1 | -49.5% (inactive) |
| CCCOc1cccc(C(=O)Nc2ccccc2C(=O)N2CCN(C)CC2)c1 | 24% (inactive) |
| Cc1cccc(NC(=O)c2cccc(C(=O)Nc3cccc(C)c3C)n2)c1C | 14.9% (inactive) |
| CCc1nnc(NC(=O)CSCc2cc(=O)n3cc(C)sc3n2)s1 | 6.8% (inactive) |
| Cc1ccc(N(C(=O)CNC(=O)c2ccco2)C(C(=O)NC2CCCC2)c2ccncc2)cc1 (stereo unspecified) | 43.5% (inactive) |
| O=C(c1cccc(-n2cccc2)c1)N1CCN(S(=O)(=O)c2ccc(F)cc2)CC1 | -102% (inactive) |
| COc1ccccc1C(=O)Nc1ccnn1C1CCN(Cc2cnn(C)c2)CC1 | 38.1% (inactive) |
| Nc1ccc(C(=O)Nc2ccccc2N)cc1 | 8.3% (inactive) |
| Cc1ccc(C(=O)Nc2nnc(C3=COCCO3)o2)cc1C | -32.7% (inactive) |
| CCCCC(=O)Nc1ccccc1N1CCN(c2ccc(F)cc2)CC1 | -152% (inactive) |
| Cc1cc(C)cc(NS(=O)(=O)c2ccc(F)cc2)c1 | 28.3% (inactive) |
